We go through five compounds from PubChem BioAssay (NCATS).

In experiment [1] the target is Estrogen receptor (Homo sapiens) (UniProt P03372). The experiment in a line: qHTS assay for small molecule agonists of estrogen receptor alpha signaling (AID 588514).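 Note: 0% = vehicle only and 100% = reference agonist; nearly all actives have a fitted effect of over 70% in size.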 In a few lines:
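ER-alpha-UAS-bla GripTite HEK 293 cells in medium with 2% charcoal/dextran-treated FBS were treated with compound titrations at 37 C for 18 hrs; beta-lactamase reporter read by CCF4 fluorescence after 2 hrs at RT.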
Background: In qHTS, concentration-response curves come from the screen itself.

The target in experiment [2] is Glucocorticoid receptor (Homo sapiens) (UniProt P04150). The experiment in a line: qHTS assay for small molecule agonists of glucocorticoid receptor signaling (AID 588532; active = well fitted curve in the direction sought with a large enough effect in the signal ratio, with a control signal flat; the % refers to the signal ratio;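 note: 100% = dexamethasone at 0.1 µM and 0% = DMSO only wells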). As to conditions: HeLa MMTV-bla, beta-lactamase ratio, agonist, 18 h; activation: stronger effect = higher value, percent of dexamethasone control, DMSO zero. In a few lines: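 Using MMTV-bla HeLa cells in medium with 1% stripped FBS and 25 mM HEPES, compounds were titrated and incubated overnight-length (18 h). Beta-lactamase cleavage of CCF4 was quantified by dual-emission fluorescence.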
Glucocorticoid receptor (Homo sapiens), sequence (P04150 whole entry, looked up): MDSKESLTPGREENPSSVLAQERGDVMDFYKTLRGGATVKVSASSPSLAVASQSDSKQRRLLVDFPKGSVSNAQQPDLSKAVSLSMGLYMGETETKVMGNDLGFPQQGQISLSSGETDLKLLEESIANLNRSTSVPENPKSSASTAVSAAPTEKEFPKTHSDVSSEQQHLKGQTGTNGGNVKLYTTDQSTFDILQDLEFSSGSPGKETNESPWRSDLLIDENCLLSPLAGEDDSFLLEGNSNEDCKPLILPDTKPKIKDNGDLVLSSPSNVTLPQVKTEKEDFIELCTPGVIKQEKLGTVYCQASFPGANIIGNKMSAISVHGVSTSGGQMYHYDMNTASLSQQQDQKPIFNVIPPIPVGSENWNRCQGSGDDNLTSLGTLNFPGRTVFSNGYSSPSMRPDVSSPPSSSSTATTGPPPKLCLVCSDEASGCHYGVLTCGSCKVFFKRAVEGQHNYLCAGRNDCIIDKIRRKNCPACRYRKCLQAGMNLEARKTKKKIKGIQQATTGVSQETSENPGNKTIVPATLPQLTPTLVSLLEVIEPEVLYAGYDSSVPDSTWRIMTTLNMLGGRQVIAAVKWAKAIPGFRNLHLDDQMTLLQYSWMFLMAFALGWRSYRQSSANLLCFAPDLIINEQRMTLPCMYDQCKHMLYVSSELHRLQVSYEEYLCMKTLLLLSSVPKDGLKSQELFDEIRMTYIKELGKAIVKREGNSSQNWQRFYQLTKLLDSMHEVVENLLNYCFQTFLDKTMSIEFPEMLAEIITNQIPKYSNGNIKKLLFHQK

For experiment [3] the target is unchanged. The experiment in a line: qHTS assay for small molecule antagonists of glucocorticoid receptor signaling (AID 588533; active = well fitted inhibition curve with a large enough effect in the signal ratio, with a control signal flat, not every such curve was filed as active; the % refers to the signal ratio;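 note: cells stimulated with 2 nM dexamethasone as agonist; % is set by controls: 0 for no effect and ±100 for the full control effect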). In a few lines: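 Antagonist-mode qHTS: compound titrations added to GRE-bla HeLa cells, then dexamethasone 2 nM final; 18 h, 37 C. CCF4 FRET fluorescence normalized to dexamethasone and DMSO; IC50 from Hill fit.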
Experiment [4] has as its target Peroxisome proliferator-activated receptor delta (Homo sapiens) (UniProt Q03181). The experiment in a line: qHTS assay for small molecule agonists of peroxisome proliferator-activated receptor delta signaling (AID 588534).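 Note: 0% = DMSO basal wells and 100% = positive control agonist at 10 µM.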 In a few lines: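 Cell-based beta-lactamase reporter assay run in agonist mode: cells seeded and incubated 5 hrs at 37 C, compounds added and incubated 18 hrs at 37 C. CCF4 dye fluorescence read after 2 hrs at RT; EC50 and efficacy from Hill fits.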

Experiment [5] can be described thus: qHTS assay for small molecule antagonists of peroxisome proliferator-activated receptor delta signaling (AID 588535; active = well fitted inhibition curve with a large enough effect in the signal ratio, with a control signal flat, not every such curve was filed as active; the % refers to the signal ratio;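 for max response: cells co-treated with a PPAR-delta agonist as stimulator during compound exposure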). As to conditions: HEK293T PPARd-UAS-bla, beta-lactamase FRET ratio, 18 h; 460 nm channel. In a few lines: (§1)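 Cell-based beta-lactamase assay in antagonist mode: 4000 HEK293T PPAR-delta-UAS-bla cells per well, 5 hr preincubation then 18 hr compound incubation at 37 C. IC50 obtained by Hill equation fitting.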

For experiment [6], the target named is Peroxisome proliferator-activated receptor delta (Homo sapiens) (UniProt Q03181). The description is as above. In a few lines:
as §1

Experiment [7] addresses Retinoic acid receptor RXR-alpha (Homo sapiens) (UniProt P19793). The experiment in a line: qHTS assay for small molecule agonists of retinoid X receptor alpha signaling (AID 588544).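 Note: 0% = DMSO basal wells and 100% = reference agonist.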
The target in experiment [8] is Thyroid hormone receptor beta (Homo sapiens) (UniProt P10828). The experiment in a line: qHTS assay for small molecule agonists of thyroid hormone receptor beta signaling (AID 588545).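 Note: 0% = DMSO only and 100% = 10 nM T3.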 In outline:
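TR-UAS-bla GripTite HEK 293 cells (2500/well, medium with 2% charcoal/dextran FBS) were treated in agonist mode for 18 h at 37 C, titrated. Beta-lactamase was read by CCF4 ratio after 2 h; normalized to 10 nM T3 (100%) and DMSO, Hill-fitted for EC50 and efficacy.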

Experiment [9] in a line: qHTS assay for small molecule antagonists of retinoid X receptor alpha signaling (AID 588546; active = well fitted inhibition curve with a large enough effect in the signal ratio, with a control signal flat, not every such curve was filed as active; the % refers to the signal ratio;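 note: cells stimulated with 9-cis-retinoic acid as agonist; % is set by controls: 0 for no effect and ±100 for the full control effect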). To be noted: HEK293T RXRa-UAS-bla, beta-lactamase ratio, antagonist mode; measured here: W530 green channel, cytotoxicity proxy. In outline:
(§2)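 Beta-lactamase reporter inhibition, read as CCF4 fluorescence ratio (ex 405, em 460/530 nm) after 2 h at RT. HEK293T UAS-bla cells, 2500/well, were stimulated with 9-cis-RA at 500 or 100 nM final alongside test compound for 18 h at 37 C.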

The target in experiment [10] is Retinoic acid receptor RXR-alpha (Homo sapiens) (UniProt P19793). The description is as above. To be noted: HEK293T RXRa-UAS-bla, beta-lactamase ratio, antagonist mode. In outline:
as §2

For experiment [11], the target named is Thyroid hormone receptor beta (Homo sapiens) (UniProt P10828). The experiment in a line: qHTS assay for small molecule antagonists of thyroid hormone receptor beta signaling (AID 588547; active = well fitted inhibition curve with a large enough effect in the signal ratio, with a control signal flat, not every such curve was filed as active; the % refers to the signal ratio;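 note: cells stimulated with 0.4 nM T3 agonist during compound exposure; series mostly up to about 77 µM; % is set by controls: 0 for no effect and ±100 for the full control effect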). As to conditions: TR-UAS-bla HEK293, beta-lactamase ratio, antagonist mode, 18 h. In outline:
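Inhibition of T3-driven (0.4nM final) beta-lactamase reporter activity was measured over 0.59 nM to 92 uM compound after 18 h at 37 C. The cells were GripTite HEK293 TR-UAS-bla in charcoal/dextran-stripped serum, with CCF4 ratio read-out and IC50 from Hill fits.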

The nature of experiment [12]: qHTS assay for small molecule activators of the p53 signaling pathway (AID 651743; active = well fitted activation curve with a large enough effect in the signal ratio, not every such curve was filed as active; the % refers to the signal ratio; note: series mostly up to about 92 µM; % of control where 0% means no effect). To be noted: HCT-116 p53RE-bla, beta-lactamase FRET ratio, 16 h; activation: stronger effect = higher value. In outline:
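Screen for p53 pathway agonists uses stably transfected p53RE-bla HCT-116 cells, 4,000 per well, treated 16 h at 37 C with compounds in DMSO.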

A short description of experiment [13]: qHTS assay for environmental chemicals that activate the Aryl hydrocarbon Receptor (AhR) signaling pathway (AID 651777; active = well fitted curve in the direction sought with a large enough effect; an effect the other way counts as inactive or inconclusive; note: % of control where 0% means no effect; nearly all actives have a fitted effect of over 15% in size). To be noted: 1A2-DRE human hepatoma cells, luciferase, 24 h; activation: stronger effect = higher value. In outline:
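AhR activation is scored as a rise in luciferase from a stable DRE–CYP1A2 promoter construct in human hepatoma cells. Treatment lasts 24 hr at 37 C; detection uses One-Glo after 30 min at room temperature.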

Experiment [14] concerns the target Peroxisome proliferator-activated receptor alpha (Homo sapiens) (UniProt Q07869). The experiment in a line: qHTS assay for small molecule agonists of the peroxisome proliferator-activated receptor alpha (PPARalpha) signaling pathway (AID 651778; active = well fitted curve in the direction sought with a large enough effect; an effect the other way counts as inactive or inconclusive; note: % of control where 0% means no effect). As to conditions: PathHunter PPARalpha complementation, chemiluminescence, 6 h; max response: stronger effect = higher value. In a few lines:
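Chemiluminescence from complemented enzyme reported PPARalpha activation in cells after 6 hr of compound treatment at 37 C. The detection reagent was incubated for 60 min at room temperature, and compounds were scored as agonists.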

Experiment [15] is described as follows: qHTS assay for small molecule agonists of the antioxidant response element (ARE) signaling pathway measured by Nrf2-dependant transcriptional activity (AID 720636; active = well fitted curve in the direction sought with a large enough effect in the repeat runs; an effect the other way counts as inactive or inconclusive;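 note: HepG2 cells with an ARE-driven luciferase reporter; % of control where 0% means no effect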). In a few lines:
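First, ARE-luc HepG2 cells attached for 6 hr at 37 C in 1% dialyzed FBS medium. Next, compound or DMSO was added and incubated 16 hr. Finally, ONE-Glo reagent was added and luminescence measured after 30 min.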

Experiment [16] is described as follows: qHTS assay for small molecule agonists of the antioxidant response element (ARE) signaling pathway measured by Nrf2-dependant transcriptional activity - cell viability counter screen (AID 720653; active = well fitted curve in the direction sought with a large enough effect in the repeat runs; an effect the other way counts as inactive or inconclusive; note: % is set by controls: 0 for no effect and ±100 for the full control effect). As to conditions: ARE-bla HepG2 viability, CellTiter-Glo ATP luminescence, 16 h; max response: stronger effect = lower value. In outline: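 Cytotoxicity counter screen: intracellular ATP quantified by CellTiter-Glo luminescence in the same ARE-bla HepG2 plates, after 16 h compound exposure and a 2 h beta-lactamase substrate step.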

Experiment [17] can be described thus: qHTS assay for cell viability of HEK293 cells (AID 743288; active = well fitted curve in the direction sought with a large enough effect; an effect the other way counts as inactive or inconclusive; note: % is set by controls: 0 for no effect and ±100 for the full control effect; nearly all actives have a fitted effect of over 50% in size). As to conditions: ATP luminescence (CellTiter-Glo), 18 h; max response: stronger effect = lower value. In outline: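 Total intracellular ATP, measured with a luciferase-coupled reagent, indicates the number of viable HEK293 cells. Exposure to test chemicals lasts 18 h at 37 C in 1,536-well format at 2,000 cells/well.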

Experiment [18] is described as follows: qHTS assay for cell viability of the p53RE-bla HCT-116 cell line (AID 743292; active = well fitted curve in the direction sought with a large enough effect; an effect the other way counts as inactive or inconclusive; note: % is set by controls: 0 for no effect and ±100 for the full control effect; nearly all actives have a fitted effect of over 55% in size). In outline: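 Quantitative high-throughput format: compounds in DMSO were pinned onto p53RE-bla HCT-116 cells (4,000/well) and incubated 16 h at 37 C. Total intracellular ATP, read by CellTiter-Glo luminescence, reflects viable cell number.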
In experiment [19] the target is Peroxisome proliferator-activated receptor gamma (Homo sapiens) (UniProt P37231). The experiment in a line: qHTS assay for small molecule agonists of peroxisome proliferator-activated receptor gamma signaling (AID 588536; active = well fitted curve in the direction sought with a large enough effect in the signal ratio, with a control signal flat, not every such curve was filed as active; the % refers to the signal ratio;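 note: 0% = DMSO basal wells and 100% = rosiglitazone at 2 µM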). In outline: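 HEK293 UAS-bla reporter line, 1% charcoal/dextran FBS; titration, 16 h, 37 C; CCF4 loading 2 h RT; fluorescence 460/530 nm. Normalized to rosiglitazone 2 uM = 100%, DMSO = 0%.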
Peroxisome proliferator-activated receptor gamma (Homo sapiens), sequence (P37231 whole entry, looked up): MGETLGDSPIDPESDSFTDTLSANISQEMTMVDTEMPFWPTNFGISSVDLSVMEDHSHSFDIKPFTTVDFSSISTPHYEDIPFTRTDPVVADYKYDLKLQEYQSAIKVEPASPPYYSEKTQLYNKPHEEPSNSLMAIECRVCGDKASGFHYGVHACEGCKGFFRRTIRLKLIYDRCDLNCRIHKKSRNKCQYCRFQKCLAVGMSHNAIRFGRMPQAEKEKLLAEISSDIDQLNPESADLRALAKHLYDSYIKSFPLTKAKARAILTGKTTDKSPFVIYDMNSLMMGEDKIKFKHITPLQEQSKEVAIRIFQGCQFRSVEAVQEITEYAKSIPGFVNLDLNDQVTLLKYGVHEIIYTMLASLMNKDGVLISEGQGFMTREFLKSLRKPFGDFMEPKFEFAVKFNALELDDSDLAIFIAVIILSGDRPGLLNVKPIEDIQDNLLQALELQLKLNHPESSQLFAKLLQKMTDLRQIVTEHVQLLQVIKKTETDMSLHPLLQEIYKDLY

Experiment [20] deals with Nuclear receptor subfamily 1 group I member 2 (Rattus norvegicus) (UniProt Q9R1A7). The experiment in a line: qHTS assay for small molecule activators of the rat pregnane X receptor (rPXR) signaling pathway (AID 651751; call rule not given here; note: 0% is about no effect). As to conditions: rPXR reporter cells, luciferase (One-Glo), 24 h.
Nuclear receptor subfamily 1 group I member 2 (Rattus norvegicus), sequence (Q9R1A7 whole entry, looked up): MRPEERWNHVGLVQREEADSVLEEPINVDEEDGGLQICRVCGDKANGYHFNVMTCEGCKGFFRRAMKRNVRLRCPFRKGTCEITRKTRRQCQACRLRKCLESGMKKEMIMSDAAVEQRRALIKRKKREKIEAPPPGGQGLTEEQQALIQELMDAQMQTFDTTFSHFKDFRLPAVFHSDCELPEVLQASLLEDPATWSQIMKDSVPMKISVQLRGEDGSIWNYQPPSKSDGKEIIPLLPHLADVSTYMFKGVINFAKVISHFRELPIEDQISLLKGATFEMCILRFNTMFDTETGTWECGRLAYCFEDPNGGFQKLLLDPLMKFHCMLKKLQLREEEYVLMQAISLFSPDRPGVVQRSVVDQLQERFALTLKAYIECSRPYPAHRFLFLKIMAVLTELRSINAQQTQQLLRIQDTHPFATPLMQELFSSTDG

Molecules are shown by their SMILES. Results filed as inconclusive are left out. The source made the active and inactive calls. Unless noted, calls come from the whole dose curve.

Peroxisome proliferator-activated receptor alpha (Homo sapiens), sequence (Q07869 whole entry, looked up): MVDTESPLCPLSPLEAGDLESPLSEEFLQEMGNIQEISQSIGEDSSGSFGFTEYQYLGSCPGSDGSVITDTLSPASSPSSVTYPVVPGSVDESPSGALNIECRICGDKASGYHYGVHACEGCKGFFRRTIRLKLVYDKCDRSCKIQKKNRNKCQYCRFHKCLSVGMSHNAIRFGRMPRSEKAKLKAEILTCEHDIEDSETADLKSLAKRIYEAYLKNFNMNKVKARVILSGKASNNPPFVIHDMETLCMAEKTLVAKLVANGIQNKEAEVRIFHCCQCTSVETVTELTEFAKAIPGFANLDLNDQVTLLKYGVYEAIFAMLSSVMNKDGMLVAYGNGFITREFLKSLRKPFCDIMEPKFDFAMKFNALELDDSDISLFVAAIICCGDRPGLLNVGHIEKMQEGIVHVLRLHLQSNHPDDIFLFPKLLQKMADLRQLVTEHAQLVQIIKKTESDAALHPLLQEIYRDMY
Estrogen receptor (Homo sapiens), sequence (P03372 whole entry, looked up): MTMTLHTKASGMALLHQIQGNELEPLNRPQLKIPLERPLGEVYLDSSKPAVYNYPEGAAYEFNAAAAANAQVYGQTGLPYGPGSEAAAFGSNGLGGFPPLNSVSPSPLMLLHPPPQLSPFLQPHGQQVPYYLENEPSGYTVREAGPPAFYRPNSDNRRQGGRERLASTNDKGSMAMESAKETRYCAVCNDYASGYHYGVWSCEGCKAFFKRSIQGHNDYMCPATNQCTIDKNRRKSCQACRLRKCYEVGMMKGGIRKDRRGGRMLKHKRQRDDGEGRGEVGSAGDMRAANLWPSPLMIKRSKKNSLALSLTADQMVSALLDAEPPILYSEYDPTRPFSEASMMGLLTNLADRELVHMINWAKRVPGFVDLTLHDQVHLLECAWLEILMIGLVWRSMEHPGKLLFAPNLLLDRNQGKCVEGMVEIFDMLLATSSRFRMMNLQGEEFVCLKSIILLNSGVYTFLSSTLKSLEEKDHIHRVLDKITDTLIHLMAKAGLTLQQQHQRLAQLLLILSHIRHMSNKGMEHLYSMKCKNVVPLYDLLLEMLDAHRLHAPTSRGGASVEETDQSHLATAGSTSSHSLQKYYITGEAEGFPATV
Thyroid hormone receptor beta (Homo sapiens), sequence (P10828 whole entry, looked up): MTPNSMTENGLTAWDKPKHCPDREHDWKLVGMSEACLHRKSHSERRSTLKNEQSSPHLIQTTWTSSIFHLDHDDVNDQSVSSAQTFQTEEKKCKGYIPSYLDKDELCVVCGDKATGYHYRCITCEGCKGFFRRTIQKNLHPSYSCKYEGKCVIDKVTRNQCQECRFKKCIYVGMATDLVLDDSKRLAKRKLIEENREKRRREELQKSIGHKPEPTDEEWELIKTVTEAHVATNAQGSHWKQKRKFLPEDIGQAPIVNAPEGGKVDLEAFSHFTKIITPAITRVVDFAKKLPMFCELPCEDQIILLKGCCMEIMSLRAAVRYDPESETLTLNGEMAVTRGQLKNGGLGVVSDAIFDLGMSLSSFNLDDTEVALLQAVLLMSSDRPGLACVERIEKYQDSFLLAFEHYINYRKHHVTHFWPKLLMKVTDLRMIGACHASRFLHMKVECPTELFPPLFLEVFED
Retinoic acid receptor RXR-alpha (Homo sapiens), sequence (P19793 whole entry, looked up): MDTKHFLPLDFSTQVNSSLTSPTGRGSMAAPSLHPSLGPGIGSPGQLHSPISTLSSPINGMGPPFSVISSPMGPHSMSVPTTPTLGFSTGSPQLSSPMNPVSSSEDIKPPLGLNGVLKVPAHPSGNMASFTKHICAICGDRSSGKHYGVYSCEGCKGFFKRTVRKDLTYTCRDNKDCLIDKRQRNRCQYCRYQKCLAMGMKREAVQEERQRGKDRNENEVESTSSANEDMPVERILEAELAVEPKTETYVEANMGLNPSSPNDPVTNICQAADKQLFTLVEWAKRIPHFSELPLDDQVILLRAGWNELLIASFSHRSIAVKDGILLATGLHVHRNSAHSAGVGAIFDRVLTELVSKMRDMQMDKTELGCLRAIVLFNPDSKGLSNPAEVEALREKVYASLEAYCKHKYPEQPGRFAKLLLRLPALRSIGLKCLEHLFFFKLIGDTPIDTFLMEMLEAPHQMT
Peroxisome proliferator-activated receptor delta (Homo sapiens), sequence (Q03181 whole entry, looked up): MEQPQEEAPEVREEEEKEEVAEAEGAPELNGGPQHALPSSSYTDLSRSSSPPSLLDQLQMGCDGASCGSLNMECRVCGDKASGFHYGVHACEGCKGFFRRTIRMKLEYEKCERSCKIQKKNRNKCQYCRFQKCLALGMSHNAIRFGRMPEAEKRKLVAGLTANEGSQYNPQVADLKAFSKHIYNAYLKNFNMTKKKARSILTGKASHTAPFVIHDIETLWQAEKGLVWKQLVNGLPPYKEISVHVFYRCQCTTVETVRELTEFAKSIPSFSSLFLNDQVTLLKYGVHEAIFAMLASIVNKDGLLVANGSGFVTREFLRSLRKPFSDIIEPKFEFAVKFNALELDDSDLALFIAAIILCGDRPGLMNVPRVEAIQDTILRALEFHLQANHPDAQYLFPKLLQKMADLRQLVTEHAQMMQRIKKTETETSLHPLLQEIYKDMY

As for `CC(C)=CC1[C@H](C(=O)OCc2cccc(Oc3ccccc3)c2)C1(C)C` (stereo partly drawn), the Potency result in [1], in experiment [3], in experiment [6], in experiment [7], in experiment [8] and in experiment [15] was “inactive” in each case. The Potency result in [18] is “inactive”. Moreover, the figures for the activation in experiment [2], in experiment [12] and in [13] were 1.86% (inactive), -1.37% (inactive) and -0.0338% (inactive), respectively. In addition, the compound was classed as inactive in experiment [4]. The max response in [5] was 26%; in experiment [9] it was -13.6%; in [10], 3.36% (inactive); in experiment [14], -1.72% (inactive); in [16], -3.94% (inactive); in experiment [17], -10.6% (inactive). In addition, the activity change % (negative = inhibition) in [11] is 2.1% (inactive).
For `CCc1cc(C)cc(CC)c1-c1c(OC(=O)C(C)(C)C)n2n(c1=O)CCOCC2`, the Potency result in experiment [1], in [3], in experiment [6], in experiment [19], in experiment [7] and in experiment [8] was “inactive” in each case. The Potency entry in experiment [15] and in experiment [18] was “inactive” throughout. Further, the activation in [2] was -0.342% (inactive); in [13], 2.1% (inactive). Further, in experiment [4], the outcome was inactive. Moreover, the max response in experiment [5] is 34.5%; in experiment [9] it was 0.581%; in [10] it was 4.99% (inactive); in experiment [16], 0.802% (inactive); in experiment [17], -3.66% (inactive); in [20], 1.04% (inactive). Moreover, the activity change % (negative = inhibition) in experiment [11] is -5.07% (inactive).
Consider `O=[N+]([O-])Nc1nccn1Cc1ccc(Cl)nc1`, for which the Potency result in [1], in experiment [3], in experiment [6], in experiment [19], in experiment [7] and in experiment [15] was “inactive” each time. In addition, the Potency entry in [18] was “inactive”. Moreover, the activation in experiment [2] was 0.289% (inactive); in experiment [12] it was -1.74% (inactive). Also, in experiment [4], the compound was called inactive. Moreover, the max response was 19.2% in experiment [5]; -3.06% in experiment [9]; -0.0433% (inactive) in experiment [14]; -8% (inactive) in [17]; -4.49% (inactive) in experiment [20]. Moreover, the activity change % (negative = inhibition) in experiment [11] is -3.59% (inactive).
On to `Nc1cccc(Cl)c1Cl`, for which the Potency entry in experiment [1], in [3], in experiment [6], in experiment [19], in experiment [7] and in [8] was “inactive” throughout. For the same compound, the Potency result in [15] and in [18] was “inactive” in each case. The activation in experiment [2] is 0.21% (inactive); in experiment [12], -4.27% (inactive); in experiment [13] it was -0.499% (inactive). In addition, the call in [4] was inactive. In addition, the max response is 30.5% in experiment [5]; -14.5% in experiment [9]; -4.45% (inactive) in experiment [10]; -3.86% (inactive) in [14]; -14.4% (inactive) in experiment [16]; -1.9% (inactive) in [17]. In addition, the max response in [20] was 0.634% (inactive).
On to `O=C1c2ccccc2C(=O)C1C(=O)C(c1ccccc1)c1ccc(Cl)cc1` (stereo not drawn), for which the Potency entry in experiment [1], in experiment [6], in [19], in [7], in experiment [8] and in experiment [15] was “inactive” in each case. The Potency result in experiment [18] is “inactive”. Also, the activation in [2] was -5.26% (inactive); in [13] it was 3.58% (inactive). The call in [4] was inactive. Besides, the max response was 65.6% in experiment [5]; -2.15% in [9]; 36.5% (inactive) in experiment [10]; -1.87% (inactive) in experiment [14]; -33.5% (inactive) in experiment [16]; 10.4% (inactive) in experiment [20]. Besides, the activity change % (negative = inhibition) in [11] is 15% (inactive).
